Results published in PubChem BioAssay AID588692 (Broad Institute, 2011).
Screen size: about 360,000 compounds; about 830 (0.23%) were called active.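 Rule for the calls: active = mean luciferase reporter signal, scaled so untreated is 0 and the glycosylation-blocking control 100, at or above a set limit in every replicate; inconclusive = mean reaches the limit but not every replicate does; inactive = mean below the limit.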 Only a selection was taken, and actives are over-represented in it overall.

Assay: D54 reporter luminescence gain compounds – D54 ERlucT cells, set 2, N-linked glycosylation inhibitor project, primary screen (AID 588692);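 note: luciferase carries N-glycosylation sites so blocking glycosylation raises the light; 0% = median of neutral control wells and 100% = median of 100 nM tunicamycin wells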
Settings: D54 ERlucT glycosylation luciferase reporter, 24 h; at 12.5 µM; active compounds read high; percent of 100 nM tunicamycin response

Reporter increase, inactive:
C/C(=N\NC(=O)OC(C)(C)C)c1ccc[nH]1 -4.4%
O=C(c1ccccc1)C(Cn1cncn1)C(Sc1ccccc1)c1ccccc1 (centres undefined) -3.83%
CCc1ccccc1NC(=O)Cc1cn(C)c2ccccc12 0.183%
COc1cc(C(=S)N2CCOCC2)cc(OC)c1OC(=O)c1cc([N+](=O)[O-])c(C)c([N+](=O)[O-])c1 1.27%
Cn1c(=O)[nH]c2c(c(C(=O)O)nn2C)c1=O -0.816%
CC(=O)c1ccc(S(=O)(=O)NC2CC(=O)N(c3ccc4c(c3)OCCO4)C2)cc1 (centres undefined) 0.667%
CC(=O)Nc1ccc2nc(NC(=O)CS(=O)(=O)c3ccc(F)cc3)sc2c1 1.57%
CC[C@H](C)C(=O)N[C@H]1CCCN1C(=O)/C=C/c1ccccc1 -0.751%
CC(=O)c1ccc(S(=O)(=O)NCCC(=O)N2CCN(c3ccccn3)CC2)cc1 -0.855%
COCCNc1ncnc2c1ncn2[C@H]1CN(Cc2ccc(OC)cc2)C[C@@H](CO)O1 0.218%
CC1CCN(c2ccc(C(=O)NCc3ccc4c(c3)OCO4)cc2[N+](=O)[O-])CC1 -1.89%
CCn1c(SCC(=O)NC2CC2)nnc1-c1ccccc1OC 1.11%
COCCN(CCOC)S(=O)(=O)c1ccc(C(=O)Nc2nc3c(s2)CCc2ccccc2-3)cc1 -0.048%
COc1ccc(-c2ccc(CN3C(CC(C)C)C(=O)N(Cc4cn(CC5CCCCC5)nn4)CCS3(=O)=O)cc2)cn1 (centres undefined) 4.1%
O=C1C(C=NCC2CCCO2)=C(O)c2ccccc21 (centres undefined) -4.51%
Cc1ccccc1Nc1nc(N)nc(CN2CCN(c3ccccn3)CC2)n1 1.95%
CN1CCN(Cc2nc3c(c(=O)n(C)c(=O)n3C)n2Cc2cccc3ccccc23)CC1 -0.438%
CN(C)S(=O)(=O)c1ccc(N2CCCC2)c(C(=O)NCc2ccccc2)c1 -1.02%
O=C(CN1C(=O)NC2(CCc3ccccc32)C1=O)NC1CCCCC1 (centres undefined) 3.09%
COc1ccc2[nH]c3c(c2c1)CCN1C(=O)C(CC(=O)NCCc2ccccn2)C[C@H](C(=O)N2CCOCC2)[C@@]31C (some centres undefined) 2.29%
C=CCN1C(=O)c2ccc(C(=O)N3CCC(C(=O)OCC)CC3)cc2C1=O 0.619%
Cc1cc(Cl)ccc1N1C(=O)CC(SCCC(=O)O)C1=O (centres undefined) 1.84%
Cc1ccc(C(=O)NCC(c2cccs2)N(C)C)cc1S(=O)(=O)N1CCOCC1 (centres undefined) 0.45%
O=C(Nc1cccc(Cc2ccccc2)c1)Nc1ccc2nc([C@@H]3O[C@H](CO)[C@@H](O)[C@H](O)[C@H]3O)[nH]c2c1 0.008%
COCCCNC(=O)c1ccc(-c2c(C)noc2C)c2ccoc12 19.8%
COc1ccc(C(=O)NCC(c2ccco2)N2CCc3ccccc32)cc1OC (centres undefined) 2.39%
O=C(Nc1ccc(Cl)cc1)C1Cc2c(-c3ccc4c(c3)OCO4)ccnc2O1 (centres undefined) 1.69%
Cc1cccc(C(=O)NCc2nnc(SC(C)C(=O)Nc3nnc(C)s3)n2C)c1 (centres undefined) -0.286%
COc1cccc(C(=O)N2CCC(n3nccc3NC(=O)C3CCOC3)CC2)c1 (centres undefined) 0.842%
CCCNC(=O)C1(C)CCCN(C(=O)c2cccc(OC(C)=O)c2C)C1 (centres undefined) -0.136%
Cc1cc(F)ccc1N1CCC(N2CCN(C)C(CCO)C2)CC1 (centres undefined) -1.14%
CCN(CC(=O)Nc1c(F)cccc1F)C(=O)C1CCC1 0.369%
CN(CC1CCCO1)S(=O)(=O)c1ccc(C(=O)Nc2ccc([N+](=O)[O-])cc2)cc1 (centres undefined) -5.35%
CN(C)C(=O)c1coc2nc3ccccc3nc12 0.129%
CCOc1ccc2c(=O)c(-c3ccc4c(c3)OCCCO4)c(C)oc2c1 -1.81%
O=C(NCCN1CCOCC1)c1ccccc1N1C(=O)[C@@H]2Cc3c([nH]c4ccccc34)C(c3cccc(Cl)c3)N2C1=O (some centres undefined) 4.03%
C1CC1Cc1noc(CN2CCN(CC3CC3)CC2)n1 -0.901%
Cc1cccc(NC(=O)C(C)N2C(=O)C3C4CC(C(Br)C4Br)C3C2=O)c1 (centres undefined) 2.15%
O=C(c1ccc(N2CCCC2=O)cc1)N1CCN(c2ccc(C(F)(F)F)cc2[N+](=O)[O-])CC1 -1.99%
OCc1ccc(-c2ccccc2)c(-c2ccccc2)c1 2.12%
CC1(C)O[C@@H]2[C@H](O1)[C@@H](COS(=O)(=O)O)O[C@H]2n1ccc(=O)[nH]c1=O 2.9%
CC(NCc1cccs1)C(=O)Nc1cc(Cl)cc(Cl)c1 (centres undefined) 0.0655%
CC1(C)Cc2c(cnn2-c2cccc(F)c2)C(NC(=O)c2cc[n+]([O-])cc2)C1 (centres undefined) 1.53%
CC(Sc1nncs1)C(=O)NCc1ccc2c(c1)OCO2 (centres undefined) -1.14%
COCCn1c(SCC(=O)N2CCCCCC2)nc2c(c1=O)SCC2 2.05%
Cc1ccc(C)c(NC(=O)CCC(=O)N/N=C2/CC(=O)CC(C)(C)C2)c1 0.203%
Cc1nc(-c2ccccc2)sc1-c1nnc(C2CC2)o1 0.986%
O=C1C2C3C=CC(C3)C2C(=O)N1c1ccc(S(=O)(=O)Nc2nccs2)cc1 (centres undefined) -0.133%
COCCNC(=O)CN1C(=O)CSc2ncccc21 3.24%
Cc1cc(C(=O)NC2CC(C)(C)Cc3c2cnn3-c2ccccc2)n[nH]1 (centres undefined) -9.34%
CC(=O)Nc1ccc(SCC(=O)NC(=O)c2ccc(Cl)cc2)cc1 -6.32%
CN(C)c1ccc(S(=O)(=O)NCC(=O)NCC2CCCCC2)cc1[N+](=O)[O-] -0.935%
O=C(/C=C/c1ccc(Cl)cc1)N1CCN(c2ccccc2[N+](=O)[O-])CC1 0.213%
CC(=O)NCC(=O)N(Cc1ccco1)C1(C(=O)NC2CCCC2)CCCCC1 -0.741%
CCOC(=O)c1cc2cc(-c3c(C(=O)OCC)oc4cc(O)cc(O)c4c3=O)ccc2o1 -0.142%
O=C(CCN1C(=O)C2CCCCC2C1=O)Nc1ccc(OC(F)F)cc1 (centres undefined) 0.177%
O=C(N/N=C\c1cccc(Br)c1)c1ccccc1-n1cccc1 0.034%
Cc1cccc(S(=O)(=O)N2CN(CC3CCCO3)c3nc4ccccc4nc32)c1 (centres undefined) 0.557%
CS(=O)(=O)N(CC(O)Cn1c2ccccc2c2ccccc21)c1cccc2ccccc12 (centres undefined) -2.21%
CCn1nc(C(=O)NNC(=O)C2CSC3(C)CCC(=O)N23)c2ccccc2c1=O (centres undefined) -0.092%
O=c1c2cc(-c3ccccc3)sc2nc2n1N=C(c1cccs1)CS2 -9.8%
COc1cc(N/C=C2\CC(=O)NC(C)=C2C#N)cc(OC)c1OC 0.911%
CN(C(=O)CSc1nnc(-c2ccc3c(c2)OCO3)o1)C1CCS(=O)(=O)C1 (centres undefined) 1%
Cc1cccn2cc(-c3cccc(S(=O)(=O)N4CCCCC4)c3)nc12 -0.565%
Cc1ccc(S(=O)(=O)N2CCOCC2)cc1NC(=O)c1ccncc1 0.492%
O=C(Nc1ccc(S(=O)(=O)N2CCc3ccccc3C2)cc1)c1ccccc1 -1.85%
C[C@@H]1C[C@@H]2O[C@H]2/C=C\C=C\C(=O)Cc2c(Cl)c(O)cc(O)c2C(=O)O1 -14.3%
CCCCN(C)C(=O)c1ccc2c(c1)N(CC)C(=O)c1ccccc1S2(=O)=O 2.3%
O=C(NCN1CCN(CCO)CC1)c1cnccn1 1.41%
O=C(Cn1cnc2ccccc21)Nc1ccccc1-c1ccccc1 0.271%
CCOC(=O)[C@H]1[C@H]2COc3ccc(OC)cc3[C@@H]2N2C(=O)c3ccc(F)cc3NC(=O)[C@@]12C 7.58%
O=C(Cc1ccc([N+](=O)[O-])cc1)NCCc1ccc2c(c1)OCO2 -0.789%
CCOCCCNC(=S)N1CCC(NC(=O)C2CCCCC2)CC1 -1.17%
COc1cccc(OC)c1C(=O)Nc1ccc2c(c1)n(C)c(=O)n2C 9.32%
CCCn1nc(C(=O)Nc2ccc3nc(C)sc3c2)c2ccccc2c1=O -5.69%
Cc1ccc(OCC(=O)Nc2ccc(N3CCN(C(=O)c4ccco4)CC3)cc2)c(C)c1 -5.46%

Reporter increase, active:
COC(=O)c1ccc(C(=O)NC2CC(C)(C)Cc3c2cnn3-c2ccc(F)cc2)nc1 (centres undefined) 26.7%
Cc1ccc(OCC(=O)Nc2ccc(NC(=O)c3cccs3)cc2)c(C)c1 79.9%
Cn1c(=O)n(C)c2cc(NS(=O)(=O)c3ccc(F)cc3)ccc21 27.7%
COc1ccc(C2=Nn3c(nnc3-c3ccccc3OC)SC2)cc1OC1CCCC1 33.9%
CCCC(=O)Nc1nc2ccc(NC(=O)c3c(F)c(F)c(OC)c(F)c3F)cc2s1 45.8%
O=C(N/N=C/c1cccc(Br)c1)c1ccc(N2CCCC2=O)cc1 29.6%
CN(C)c1ccc(/C=C/C(=O)c2ccc(C(C)(C)C)cc2)cc1[N+](=O)[O-] 32.9%
Cc1ccc(Nc2nc(N)nc(CN3CCN(Cc4ccccc4)CC3)n2)cc1Cl 49%
Cc1cc(C)c2nc3nc(C)cc(C)c3c(N)c2c1 79%
COc1cccc(C(NC(C)=O)c2nc(-c3ccccc3OC)cs2)c1 (centres undefined) 62.8%
O=C(COC(=O)Cn1cnc2ccccc21)Nc1cccc2c1C(=O)c1ccccc1C2=O 103%
Cn1ccc(=Nc2ccc(NC(=O)c3ccc(N=c4ccn(C)c5ccc([N+](=O)[O-])cc45)cc3)cc2)cc1 32.9%
C=CCn1c(SCc2c(C)noc2C)nc2sc3c(c2c1=O)CCC(C)C3 (centres undefined) 27.8%
